“And” between values parts separate entries of the source, which are not always exact repeats. Equal entries are not always repeated. Among all 5,500 compounds or so, about 2,000 (36%) were called active. Not shown: some 18% with an inconclusive outcome. The list shows a part of the results. A number with no mark means an inactive call. No stated cut-off is given here; in the data, active means normalized growth mostly below about 0.91 (no sharp cut-off); inconclusive means no clear call, values can overlap the other calls; inactive means mostly above about 0.92.
Assay: chemical genetic growth profiling, strain panel (AID 1159580);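 further: tested at 20 µM; growth read once vehicle control cultures reached saturation at 30 °C; 1 = growth at the plate median or of vehicle wells; lower values mean less growth of the strain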
Details: S. cerevisiae deletion strains, growth OD

Molecule `CCOC(=O)c1c(C)cc(OC)cc1O` has a normalized growth (locus YAL013W, strain DEP1, active compounds read low) of 1, a normalized growth (locus YAL021C, strain ccr4, active compounds read low) of 1.02 and a normalized growth (locus YAL026C, strain drs2, active compounds read low) of 0.977. For the same molecule, the normalized growth (locus YAL030W, strain snc1, active compounds read low) was 0.962, the normalized growth (locus YBL061C, strain skt5, active compounds read low) was 0.981 and the normalized growth (locus YBR009C, strain hhf1, active compounds read low) was 0.962. For the same molecule, the normalized growth (locus YBR021W, strain FUR4, active compounds read low) was 0.971, the normalized growth (locus YBR023C, strain chs3, active compounds read low) was 0.97 and the normalized growth (locus YBR171W, strain sec66, active compounds read low) was 0.934. For the same molecule, the normalized growth (locus YBR229C, strain ROT2, active compounds read low) was 1, the normalized growth (locus YBR231C, strain swc5, active compounds read low) was 0.987 and the normalized growth (locus YBR279W, strain paf1, active compounds read low) was 0.993. For the same molecule, the normalized growth (locus YCL011C, strain gbp2, active compounds read low) was 0.975, the normalized growth (locus YCL016C, strain dcc1, active compounds read low) was 0.971 and the normalized growth (locus YCL029C, strain bik1, active compounds read low) was 0.949. It also gave a normalized growth (locus YCL061C, strain MRC1, active compounds read low) of 0.972, a normalized growth (locus YCL069W, strain vba3, active compounds read low) of 0.969 and a normalized growth (locus YCR088W, strain abp1, active compounds read low) of 0.953. It also gave a normalized growth (locus YDL005C, strain med2, active compounds read low) of 1.01, a normalized growth (locus YDL035C, strain GPR1, active compounds read low) of 0.983 and a normalized growth (locus YDL040C, strain nat1, active compounds read low) of 0.959. The normalized growth (locus YDL074C, strain BRE1, active compounds read low) was 0.955, the normalized growth (locus YDL101C, strain DUN1, active compounds read low) was 1.01 and the normalized growth (locus YDL134C, strain PPH21, active compounds read low) was 0.996. The normalized growth (locus YDL185W, strain tfp1, active compounds read low) was 0.984, the normalized growth (locus YDL192W, strain arf1, active compounds read low) was 0.942 and the normalized growth (locus YDR001C, strain nth1, active compounds read low) was 0.96. The normalized growth (locus YDR069C, strain doa4, active compounds read low) was 0.999, the normalized growth (locus YDR101C, strain arx1, active compounds read low) was 0.917 (active) and the normalized growth (locus YDR137W, strain rgp1, active compounds read low) was 0.784 (active). For the same molecule, the normalized growth (locus YDR150W, strain NUM1, active compounds read low) was 1.01, the normalized growth (locus YDR159W, strain sac3, active compounds read low) was 0.926 and the normalized growth (locus YDR162C, strain NBP2, active compounds read low) was 1.01. For the same molecule, the normalized growth (locus YDR195W, strain ref2) was 1.1, the normalized growth (locus YDR297W, strain sur2, active compounds read low) was 0.975 and the normalized growth (locus YDR318W, strain mcm21, active compounds read low) was 0.902 (active). The normalized growth (locus YDR334W, strain swr1, active compounds read low) was 0.979, the normalized growth (locus YDR335W, strain msn5, active compounds read low) was 0.991 and the normalized growth (locus YDR388W, active compounds read low) was 0.958. For the same molecule, the normalized growth (locus YDR392W, strain spt3, active compounds read low) was 0.724 (active), the normalized growth (locus YDR502C, strain sam2, active compounds read low) was 0.921 (active) and the normalized growth (locus YEL003W, strain gim4, active compounds read low) was 0.964. The normalized growth (locus YEL037C, strain rad23, active compounds read low) was 0.978, the normalized growth (locus YEL061C, strain CIN8 (second series), active compounds read low) was 0.962 and the normalized growth (locus YEL061C, strain CIN8, active compounds read low) was 0.989. For the same molecule, the normalized growth (locus YER015W, strain faa2, active compounds read low) was 0.991, the normalized growth (locus YER016W, strain bim1, active compounds read low) was 0.975 and the normalized growth (locus YER110C, active compounds read low) was 0.899 (active). The normalized growth (locus YER111C, strain swi4, active compounds read low) was 0.985, the normalized growth (locus YER155C, strain BEM2 (second series), active compounds read low) was 0.609 (active) and the normalized growth (locus YER155C, strain BEM2, active compounds read low) was 0.985. For the same molecule, the normalized growth (locus YER167W, strain BCK2, active compounds read low) was 0.935, the normalized growth (locus YFR010W, strain ubp6, active compounds read low) was 0.99 and the normalized growth (locus YGL078C, strain dbp3, active compounds read low) was 0.963. The normalized growth (locus YGL086W, strain mad1, active compounds read low) was 0.943, the normalized growth (locus YGL167C, strain pmr1, active compounds read low) was 0.973 and the normalized growth (locus YGL173C, strain kem1, active compounds read low) was 0.985. The normalized growth (locus YGL227W, strain vid30, active compounds read low) was 0.963, the normalized growth (locus YGL240W, strain doc1, active compounds read low) was 0.903 and the normalized growth (locus YGL248W, strain PDE1, active compounds read low) was 1. For the same molecule, the normalized growth (locus YGL253W, strain hxk2, active compounds read low) was 0.994, the normalized growth (locus YGR078C, strain PAC10, active compounds read low) was 0.965 and the normalized growth (locus YGR135W, strain pre9, active compounds read low) was 0.912. It also gave a normalized growth (locus YGR229C, strain SMI1, active compounds read low) of 0.972, a normalized growth (locus YGR252W, strain gcn5, active compounds read low) of 0.918 and a normalized growth (locus YHR013C, strain ard1, active compounds read low) of 0.969. For the same molecule, the normalized growth (locus YHR027C, strain rpn1, active compounds read low) was 0.988, the normalized growth (locus YHR030C, strain SLT2, active compounds read low) was 0.983 and 0.948 and the normalized growth (locus YHR079C, strain IRE1 (second series), active compounds read low) was 0.912 (active). The normalized growth (locus YHR079C, strain IRE1, active compounds read low) was 0.956, the normalized growth (locus YHR094C, strain hxt1, active compounds read low) was 0.946 and the normalized growth (locus YHR129C, strain ARP1, active compounds read low) was 0.983. It also gave a normalized growth (locus YHR142W, strain chs7, active compounds read low) of 0.918, a normalized growth (locus YHR200W, strain rpn10, active compounds read low) of 0.926 and a normalized growth (locus YIL066C, strain RNR3, active compounds read low) of 1. The normalized growth (locus YIL073C, strain SPO22, active compounds read low) was 0.891, the normalized growth (locus YIL125W, strain kgd1, active compounds read low) was 0.929 (active) and the normalized growth (locus YIR030C, strain dcg1, active compounds read low) was 0.94. The normalized growth (locus YJL092W, strain hpr5, active compounds read low) was 0.96, the normalized growth (locus YJL095W, strain BCK1 (second series), active compounds read low) was 0.976 and the normalized growth (locus YJL095W, strain BCK1, active compounds read low) was 0.951 and 0.943. The normalized growth (locus YJL115W, strain asf1, active compounds read low) was 0.981, the normalized growth (locus YJL129C, strain trk1, active compounds read low) was 0.933 and the normalized growth (locus YJL134W, strain LCB3, active compounds read low) was 0.988. The normalized growth (locus YJL154C, strain vps35, active compounds read low) was 0.97, the normalized growth (locus YJL164C, strain tpk1, active compounds read low) was 0.911 (active) and the normalized growth (locus YJL166W, strain qcr8, active compounds read low) was 0.97. It also gave a normalized growth (locus YJL168C, strain set2, active compounds read low) of 0.959, a normalized growth (locus YJL187C, strain SWE1 (second series), active compounds read low) of 1 and a normalized growth (locus YJL187C, strain SWE1, active compounds read low) of 0.979. It also gave a normalized growth (locus YJR043C, strain POL32, active compounds read low) of 0.921 and a normalized growth (locus YJR066W, strain TOR1, active compounds read low) of 0.9.
